Test [1] in a line: qHTS assay to identify small molecule agonists of the peroxisome proliferator-activated receptor delta (PPARd) signaling pathway - cell viability counter screen (AID 743211). Further: nearly all actives have a fitted effect of over 55% in size. Further: potency means the concentration at half of the fitted maximal effect. In a few lines:
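Viability was measured as CellTiter-Glo luminescence (30 min, room temperature) in the same wells as the beta-lactamase readout. GeneBLAzer PPARd UAS-bla HEK293H cells received compound after 5 h plating and were incubated 17 h at 37 C.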
For orientation: qHTS replaces the single test concentration by a dilution series.

Test [2] concerns the target Peroxisome proliferator-activated receptor delta (Homo sapiens) (UniProt Q03181). As to the kind of experiment: qHTS assay to identify small molecule agonists of the peroxisome proliferator-activated receptor delta (PPARd) signaling pathway (AID 743212; calls by dose curve). An outline of the steps:
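Tox21 library screened in GeneBLAzer PPARd UAS-bla HEK293H cells. After compound treatment at 37 C, a FRET-based beta-lactamase substrate was applied for 2 h and fluorescence recorded.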

Test [3] is described as follows: qHTS assay to identify small molecule antagonists of the peroxisome proliferator-activated receptor delta (PPARd) signaling pathway - cell viability counter screen (AID 743213). Further: nearly all actives have a fitted effect of over 50% in size. Further: potency means the concentration at half of the fitted maximal effect. In a few lines: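 HEK293H cells with the PPARd UAS-bla reporter, co-treated 17 h at 37 C with compounds and L165041 (300 nM final), were lysed with CellTiter-Glo. Luminescence indicated viable cell content.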

The target in test [4] is Peroxisome proliferator-activated receptor delta (Homo sapiens) (UniProt Q03181). As to the kind of experiment: qHTS assay to identify small molecule antagonists of the peroxisome proliferator-activated receptor delta (PPARd) signaling pathway (AID 743215; active means well fitted inhibition curve with a large enough effect in the signal ratio in the repeat runs, not every such curve was filed as active; the % refers to the signal ratio;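 further: cells stimulated with agonist L165041 at 300 nM final during compound exposure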; further: potency means the concentration at half of the fitted maximal effect). An outline of the steps: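 Screen format: qHTS, antagonist mode. HEK293H PPARd-bla cells received compound and 300 nM L165041 (final), 17 h, 37 C. Beta-lactamase detected via FRET substrate fluorescence, 2 h, room temperature.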

The nature of test [5]: qHTS assay to identify small molecule agonists of the farnesoid-X-receptor (FXR) signaling pathway - cell viability counter screen (AID 743218). Further: nearly all actives have a fitted effect of over 45% in size. Further: potency means the concentration at half of the fitted maximal effect. In a few lines: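 Same-well cytotoxicity check on FXR-UAS-bla HEK 293T cells: 5 h attachment, 16 h compound at 37 C, CellTiter-Glo luminescence read at room temperature after 30 min.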
Test [6] can be described thus: qHTS assay to identify small molecule antagonists of the farnesoid-X-receptor (FXR) signaling pathway - cell viability counter screen (AID 743221; active means well fitted cell-killing curve with a large enough effect in the repeat runs, not every such curve was filed as active; further: nearly all actives have a fitted effect of over 50% in size). An outline of the steps:
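Cytotoxicity counter screen run in the FXR-bla reporter wells: HEK 293T cells exposed to compound with 50 uM (final) chenodeoxycholic acid for 16 h, 37 C, then viability measured by CellTiter-Glo luminescence after 30 min, room temperature.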

The target in test [7] is Bile acid receptor (Homo sapiens) (UniProt Q96RI1). Description: qHTS assay to identify small molecule antagonists of the farnesoid-X-receptor (FXR) signaling pathway (AID 743217; active means well fitted inhibition curve with a large enough effect in the signal ratio in the repeat runs, not every such curve was filed as active; the % refers to the signal ratio). In a few lines:
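Quantitative HTS, beta-lactamase reporter format: FXR-UAS-bla HEK 293T cells co-treated 16 h at 37 °C with compounds and 50 uM final chenodeoxycholic acid, then read by B/G FRET fluorescence.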

Test [8] has the same target. Description: qHTS assay to identify small molecule agonists of the farnesoid-X-receptor (FXR) signaling pathway (AID 743220; active means well fitted activation curve with a large enough effect in the signal ratio in the repeat runs, not every such curve was filed as active; the % refers to the signal ratio). In a few lines:
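FXR-UAS-bla HEK 293T cells carrying a UAS-driven beta-lactamase reporter were plated for 5 h at 37C/5% CO2, then exposed to DMSO-dissolved Tox21 10K compounds for 16 h at 37C. A LiveBLAzer B/G FRET substrate was loaded for 2 h at room temperature before fluorescence reading.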

Test [9] concerns the target Vitamin D3 receptor (Homo sapiens) (UniProt P11473). Description: qHTS assay to identify small molecule agonists of the vitamin D receptor (VDR) signaling pathway (AID 743222; calls by dose curve). An outline of the steps:
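Using LiveBLAzer B/G FRET detection, agonism was scored in VDR-bla cells exposed overnight (16 h, 37C) to DMSO-dissolved compounds; substrate incubation was 2 h at room temperature.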

The target is the same in test [10]. Description: qHTS assay to identify small molecule antagonists of the vitamin D receptor (VDR) signaling pathway (AID 743223; active means well fitted inhibition curve with a large enough effect in the signal ratio in the repeat runs, not every such curve was filed as active; the % refers to the signal ratio). An outline of the steps:
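Antagonist mode: compound added to VDR-bla cells alongside agonist 1alpha,25-dihydroxyvitamin D3 (3 nM final), incubation 16 h at 37C. Read-out is LiveBLAzer FRET fluorescence, 2 h at room temperature.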

Drawing on PubChem BioAssay (Tox21), this text covers Potency for 23 molecules.

Each structure is given as a SMILES string. Where “and” joins values, the source holds several entries; their conditions need not be identical. Equal values may be shown once. Results filed as inconclusive are left out. Some compounds were tested as several samples or in several runs, with calls that do not always agree. Calls of active or inactive are those of the source. Unless noted, the call rests on the fitted dose curve; in most records, active means well fitted curve in the direction sought with a large enough effect in the repeat runs; inconclusive means weak or mixed curves; inactive means no such curve, though single readings can be large; an effect the other way counts as inactive or inconclusive.

Vitamin D3 receptor (Homo sapiens), sequence (P11473 whole entry, looked up): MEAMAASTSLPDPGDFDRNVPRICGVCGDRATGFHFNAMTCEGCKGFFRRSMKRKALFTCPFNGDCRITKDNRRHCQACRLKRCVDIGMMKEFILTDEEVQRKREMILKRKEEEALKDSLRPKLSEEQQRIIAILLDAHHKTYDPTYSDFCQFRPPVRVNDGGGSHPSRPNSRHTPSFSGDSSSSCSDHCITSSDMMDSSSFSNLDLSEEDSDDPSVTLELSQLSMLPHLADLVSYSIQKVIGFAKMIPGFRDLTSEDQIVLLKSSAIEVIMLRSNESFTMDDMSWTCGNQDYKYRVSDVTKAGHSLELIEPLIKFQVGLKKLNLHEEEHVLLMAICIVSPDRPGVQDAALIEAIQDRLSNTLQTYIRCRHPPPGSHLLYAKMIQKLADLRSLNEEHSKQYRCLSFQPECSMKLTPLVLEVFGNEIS
Peroxisome proliferator-activated receptor delta (Homo sapiens), sequence (Q03181 whole entry, looked up): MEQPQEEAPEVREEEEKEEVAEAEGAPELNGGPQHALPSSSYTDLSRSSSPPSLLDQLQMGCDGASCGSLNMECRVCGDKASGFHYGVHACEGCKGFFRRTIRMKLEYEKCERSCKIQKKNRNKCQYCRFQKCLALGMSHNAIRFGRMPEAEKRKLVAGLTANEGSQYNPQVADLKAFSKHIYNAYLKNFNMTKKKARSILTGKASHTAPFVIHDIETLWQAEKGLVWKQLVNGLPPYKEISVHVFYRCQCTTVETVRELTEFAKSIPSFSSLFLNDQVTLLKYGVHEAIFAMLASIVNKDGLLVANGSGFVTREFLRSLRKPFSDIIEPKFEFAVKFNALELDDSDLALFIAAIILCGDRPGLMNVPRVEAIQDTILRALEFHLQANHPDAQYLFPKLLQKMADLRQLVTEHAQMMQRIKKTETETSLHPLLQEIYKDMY
Bile acid receptor (Homo sapiens), sequence (Q96RI1 whole entry, looked up): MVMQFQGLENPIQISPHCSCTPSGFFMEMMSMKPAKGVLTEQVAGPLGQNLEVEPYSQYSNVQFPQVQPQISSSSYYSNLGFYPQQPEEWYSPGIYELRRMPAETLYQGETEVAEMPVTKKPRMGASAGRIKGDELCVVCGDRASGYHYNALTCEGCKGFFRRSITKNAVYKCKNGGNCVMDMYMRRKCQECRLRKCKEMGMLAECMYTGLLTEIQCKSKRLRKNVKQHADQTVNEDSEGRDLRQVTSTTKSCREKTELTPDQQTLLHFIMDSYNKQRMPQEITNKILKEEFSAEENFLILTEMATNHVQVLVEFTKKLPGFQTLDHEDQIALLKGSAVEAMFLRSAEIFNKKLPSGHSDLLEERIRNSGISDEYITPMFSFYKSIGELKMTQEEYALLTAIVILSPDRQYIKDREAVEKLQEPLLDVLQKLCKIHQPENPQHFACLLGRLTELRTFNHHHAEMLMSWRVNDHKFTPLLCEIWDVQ

`c1ccc2n[nH]nc2c1`: the Potency result in test [1], in test [2], in [4], in [5] and in test [6] was “inactive” each time. Also, in test [3], the Potency entry was “inactive and 38.9 µM (active)”.
For the molecule `c1ccc2c(c1)CCCC2C1=NCCN1` (stereo unspecified), the Potency entry in test [1], in test [2], in test [3], in [4], in test [7] and in [5] was “inactive” in each case. Moreover, the Potency entry in [8], in test [6] and in [9] was “inactive” throughout.
For `CCn1cc(C(=O)O)c(=O)c2cc(F)c(N3CCNC(C)C3)c(F)c21` (stereo unspecified), the Potency entry in test [1], in [2], in test [3], in [4], in [5] and in test [6] was “inactive” throughout.
Consider `CC(=O)OCCOCCOCCOC(C)=O`, for which the Potency result in test [1], in [2], in test [3], in test [4], in test [7] and in [5] was “inactive” throughout. For the same molecule, the Potency entry in test [8], in [6], in test [9] and in test [10] was “inactive” each time.
For the molecule `CCn1c2ccccc2c2cc(N)ccc21`, the Potency result in [1], in test [2], in test [3], in [4], in [5] and in test [6] was “inactive” throughout.
In the case of `CCN(CC)C(=O)Nc1ccc(OCC(O)CNC(C)(C)C)c(C(C)=O)c1` (stereo unspecified), the Potency result in [1], in [2], in [3], in test [4], in [5] and in [6] was “inactive” in each case.
As for `NC(N)=Nc1nc(CSCC/C(N)=N/S(N)(=O)=O)cs1`, the Potency result in [1], in [2], in test [3], in test [4], in test [7] and in [5] was “inactive” in each case. In addition, the Potency entry in test [8], in test [6], in test [9] and in test [10] was “inactive” in each case.
For `CC(=O)N[C@@H](CS)C(=O)O`, the Potency entry in [1], in [2], in [3], in test [4], in test [7] and in test [5] was “inactive” each time. The Potency result in [8], in [6], in test [9] and in [10] was “inactive” in each case.
Regarding `CNC1(C)C2CCC(C2)C1(C)C` (stereo unspecified), the Potency result in test [1], in [2], in test [3], in [4], in test [7] and in [5] was “inactive” throughout. Moreover, the Potency result in test [8], in [6] and in [9] was “inactive” throughout.
For `CC(C)(C)NCC(O)COc1ccccc1OCC1CCCO1` (stereo unspecified), the Potency result in [1], in test [2], in test [3], in test [4], in [7] and in test [5] was “inactive” each time. Also, the Potency result in test [8] and in [6] was “inactive” in each case.
Regarding `CC(=O)CC(=O)Nc1ccc2[nH]c(=O)[nH]c2c1`, the Potency result in test [1], in test [2], in test [3], in [4], in test [7] and in test [5] was “inactive” throughout. Besides, the Potency result in [8] and in test [6] was “inactive” each time.
`CC(=O)O[C@]1(C(C)=O)CC[C@H]2[C@@H]3C[C@H](C)C4=CC(=O)CC[C@]4(C)[C@H]3CC[C@@]21C`: the Potency entry in [1], in test [2], in test [3], in [4], in [7] and in test [5] was “inactive” in each case. Further, the Potency entry in test [8], in [6] and in test [10] was “inactive” in each case.
In the case of `Oc1ccc(Cl)cc1Cc1cc(Cl)ccc1O`, the Potency in [1] is 44.4 µM (active) and 30.9 µM (active) and 29.8 µM (active); in test [3], 25 µM (active); in [4] it was 55.9 µM (active) and inactive; in [5] it was 49 µM (active). Further, the Potency result in test [2], in test [8], in test [6] and in test [9] was “inactive” each time.
Take `CC1COc2c(N3CCN(C)CC3)c(F)cc3c(=O)c(C(=O)O)cn1c23` (stereo unspecified): the Potency result in [1], in test [2], in test [3], in test [4], in test [7] and in [5] was “inactive” in each case. Further, the Potency result in test [8], in test [6], in test [9] and in [10] was “inactive” each time.
Turning to `CC(=O)Nc1ccc(C(=O)CCl)cc1`, the Potency result was “inactive and 49 µM (active)” in test [1]; “inactive and 43.6 µM (active)” in [3]; “inactive and 54.9 µM (active)” in test [5]. Besides, the Potency result in test [2], in test [4], in test [7], in test [6] and in test [9] was “inactive” each time.
`O=C(O)c1cccc(C(=O)O)c1`: the Potency entry in [1], in test [2], in [3], in test [4], in [7] and in [5] was “inactive” in each case. Besides, the Potency entry in test [8] and in [6] was “inactive” in each case.
In the case of `C=C(C)C1CC=C(C)C(OC(C)=O)C1` (stereo unspecified), the Potency result in test [1], in test [2], in test [3], in [4], in test [7] and in test [5] was “inactive” each time. The Potency result in test [8], in test [6], in test [9] and in test [10] was “inactive” each time.
`CCOC(=O)C(C)C(C)=O` (stereo unspecified): the Potency result in test [1], in [2], in test [3], in test [4], in test [5] and in test [6] was “inactive” throughout.
In the case of `Cc1ccnc2c1NC(=O)c1cccnc1N2C1CC1`, the Potency entry in [1], in test [2], in test [3], in test [4], in test [7] and in [5] was “inactive” in each case. Further, the Potency result in test [8], in [6], in test [9] and in [10] was “inactive” throughout.
As to `OCCN1CCNCC1`, the Potency entry in [1], in [2], in [3], in [4], in [7] and in test [5] was “inactive” in each case. The Potency result in test [8], in test [6], in test [9] and in [10] was “inactive” throughout.
Regarding `CCCOC(=O)c1cc(O)c(O)c(O)c1`, the Potency result in test [1], in test [2], in test [3], in [4], in test [5] and in test [8] was “inactive” each time. Moreover, the Potency result in test [6], in test [9] and in [10] was “inactive” in each case.
With `COc1ccc(COC(C)=O)cc1`, the Potency result in test [1], in test [2], in test [3], in test [4], in [7] and in [5] was “inactive” throughout. The Potency entry in [8], in [6], in test [9] and in test [10] was “inactive” throughout.
For `Cc1scc2c1N(C(=O)CN1CCN(C)CC1)c1ccccc1NC2=O`, the Potency result in [1], in [2], in [3], in test [4], in test [7] and in [5] was “inactive” each time. Moreover, the Potency result in [8], in test [6], in [9] and in test [10] was “inactive” in each case.
